# Bioassay records: PubChem BioAssay, several laboratories
# PREPL inh: inhibitors of human prolyl oligopeptidase-like enzyme PREPL; Q4J6C6; recombinant PREPL, fluorescence polarization activity-based probe; inhibition, % at 5.96 µM; 320,000 tested, 0.68% active; AID 2751; in the data active = inhibition above about 43%;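 also: 0% = enzyme with DMSO and 100% = wells lacking enzyme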
# PP1 inh: PP1-alpha (human) inhibition in PP5 counter-screen; P62136; purified PP1alpha, OMFP fluorescence; inhibition, % at 6.7 µM; 320,000 tested, 0.9% active;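 active = inhibition above the mean inhibition of all tested compounds plus 3 SD, computed separately for each screening campaign, cut at about 15% in these data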
# TMEM16A act: activates or potentiates the mouse TMEM16A chloride channel. Q8BHY3. HEK293 TMEM16A/YFP-H148Q/I152L, iodide quench fluorescence; active compounds read low. B-score at 10 µM. 340,000 tested, 0.3% active;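 active = fluorescence-ratio B-score plate-corrected deviation score at least 3 library SD below zero, with starting fluorescence score within 5 deviations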;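 also: channel opened by trigger with iodide after compound preincubation; score built on the fluorescence ratio of max minus min over baseline; more negative score means more quench and so TMEM16A activation or potentiation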
# TMEM16A inh: blocks the mouse calcium-activated chloride channel TMEM16A. HEK293 TMEM16A/YFP iodide influx fluorescence, ionomycin. normalized B-score (activity score, 25-100; higher = stronger inhibition) at 10 µM. 310,000 tested, 1.2% active;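 active = ratio plate-corrected score three or more library SD toward inhibition, starting fluorescence score within five deviations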;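 also: score derived from kinetic fluorescence span divided by baseline fluorescence per well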
# DNA FID counter: displaces DNA intercalator in HCV helicase counter-screen | 290,000 tested, 0.17% active | DNA fluorescent intercalator displacement, fluorescence | inhibition, % at 7.9 µM | AID 1845; in the data active = inhibition above about 37%;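 also: 0% = vehicle and 100% = reference compound; higher means more ethidium bromide displaced from hairpin DNA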
# PP5 primary: PP5 (human) phosphatase inhibition | purified PP5c, OMFP substrate fluorescence | inhibition, % at 6.7 µM | 320,000 tested, 0.18% active | P53041 | AID 1987;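 active = inhibition above the campaign's mean inhibition across all tested compounds plus 3 SD, cut at about 9.5% in these data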;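 also: 0% = DMSO only and 100% = 100 µM cantharidin control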
# Target sequence (P53041 whole entry, looked up): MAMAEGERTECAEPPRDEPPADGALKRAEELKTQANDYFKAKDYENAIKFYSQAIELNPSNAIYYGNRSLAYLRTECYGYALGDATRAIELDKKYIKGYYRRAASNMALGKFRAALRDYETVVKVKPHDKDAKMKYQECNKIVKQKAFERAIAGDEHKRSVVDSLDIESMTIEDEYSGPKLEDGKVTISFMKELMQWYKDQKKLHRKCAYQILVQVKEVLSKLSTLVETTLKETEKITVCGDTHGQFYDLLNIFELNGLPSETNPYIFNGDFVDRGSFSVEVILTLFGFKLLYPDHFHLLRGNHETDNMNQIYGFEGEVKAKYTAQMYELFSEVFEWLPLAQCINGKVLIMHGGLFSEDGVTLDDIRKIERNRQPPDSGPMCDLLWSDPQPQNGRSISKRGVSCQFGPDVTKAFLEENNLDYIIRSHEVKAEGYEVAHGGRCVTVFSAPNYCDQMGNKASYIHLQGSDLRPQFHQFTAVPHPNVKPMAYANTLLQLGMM
# TMEM16A reconf: TMEM16A (mouse) chloride channel inhibition, re-confirmation; shares compounds with TMEM16A inh; HEK293 TMEM16A/YFP-H148Q, iodide quench fluorescence; ionomycin added to raise cell calcium; inhibition, % at 10 µM; 2,300 tested, 39% active;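 active = mean duplicate percent inhibition, scaled so buffer wells are 0 and the reference blocker 100, over three buffer SD above buffer mean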
# HEK293 Ca mobil: counter-screen for TMEM16A inhibitors: effect on calcium mobilization. shares compounds with TMEM16A inh. TMEM16A/YFP HEK293, Fluo4 calcium mobilization. calcium response (% of ionomycin), % at 10 µM. 2,300 tested, 2% active;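 active = duplicate-averaged calcium signal over 20% of the ionomycin maximum, relative to buffer baseline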;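 also: each well's signal is peak minus trough fluorescence divided by its pre-addition baseline; 0% = buffer wells and 100% = ionomycin wells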
# YFP-HEK293 quench: counter-screen for TMEM16A inhibitors: effect in parental YFP-HEK293 cells; shares compounds with TMEM16A inh; iodide YFP quench, ionomycin; YFP ratio F(max-min)/F0 at 10 µM; 2,300 tested, under 10 active; AID 652233;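 active = yellow fluorescent protein signal ratio exceeding the buffer control mean by over 5 SD of those controls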;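 also: ratio is mean of duplicate wells from kinetic YFP trace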
# ClC-1 rat inh: selectivity of TMEM16A inhibitors: inhibition of rat ClC-1 chloride channel. ratio percent, % at 10 µM. 2,300 tested, under 10 active. CHO ClC-1-YFP, iodide influx fluorescence quench; iodide control reads 0, buffer control 100. AID 652236. shares compounds with TMEM16A inh;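 active = duplicate-mean ratio percent above the mean of iodide-only control wells, which defines zero, plus 5 of their SD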;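 also: higher percent means stronger block of ClC-1 iodide influx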
# * hit, by the source's call; i = inactive; . = no result shown. A selection: hits, their analogues and other compounds. The true share with any hit is near 2.7%.
SMILES,PREPL inh,PP1 inh,TMEM16A act,TMEM16A inh,DNA FID counter,PP5 primary,TMEM16A reconf,HEK293 Ca mobil,YFP-HEK293 quench,ClC-1 rat inh
Cc1cc(C)c(C(=O)Nc2ccccc2)c(CC(C)(C)C(=O)O)c1,1.2,1.6,i,i,-2.3,-1.2,.,.,.,.
COc1ccc(/C=N/Nc2nc(Nc3ccccc3)nc(N3CCCC3)n2)cc1[N+](=O)[O-],-5.1,7.7,i,i,-5.5,1.5,.,.,.,.
N#C/C(=C(/O)c1ccc(Br)s1)c1nc2ccccc2[nH]1,-9.0,0.2,i,i,-12.7,3.1,.,.,.,.
O=C(COC(=O)Cc1ccc(S(=O)(=O)N2CCOCC2)s1)Nc1ccccc1,4.0,.,i,.,.,.,.,.,.,.
Cc1oc(-c2cc(F)ccc2F)nc1CN1CCN(c2ncnc3ccccc23)CC1,8.1,1.8,i,100*,-17.6,-0.9,20.0%*,i,-1.12,-19.0
Cc1cc(C)n2nc(SCc3ncc(-c4ccccc4)o3)nc2n1,12.8,-1.0,i,100*,.,0.4,i,i,-0.995,-4.5
Cc1ccc(NC(=O)CCNC(=O)c2ccccc2Cl)cc1S(=O)(=O)N1CCCCCC1,8.7,-1.6,i,.,.,3.2,.,.,.,.
O=C(CC(=O)c1ccccc1)CC(O)(C=Cc1ccccc1)c1ccccc1 (stereo not drawn),.,.,i,.,.,.,.,.,.,.
CON(C)C(=O)C[C@@H]1C[C@H](OC(=O)c2ccc([N+](=O)[O-])cc2)CN1C(=O)OC(C)(C)C,5.6,.,i,.,.,.,.,.,.,.
COc1ccc(C)cc1N=Nc1ccc(O)c2ncccc12,.,.,i,.,-9.8,.,.,.,.,.
CCN(Cc1ccncc1)Cc1cn(C)nc1-c1ccc(Oc2ccccc2)cc1,18.3,0.2,i,100*,-3.4,4.0,i,i,-1.19,-5.5
COCCn1c(=NC(=O)c2cc(-c3cccs3)nc3ccccc23)sc2cc(S(N)(=O)=O)ccc21,-21.4,13.9,i,i,-8.2,1.8,.,.,.,.
O=C(Nc1cccc(S(=O)(=O)N2CCCCC2)c1)c1ccc(OCC2CCCO2)cc1 (stereo not drawn),6.6,-1.1,i,25*,-22.5,1.0,i,i,-1.03,-14.0
O=C(C1CCCN(c2ncnc3c2nc2n3CCCCC2)C1)N1CCN(c2ccc(Cl)cc2)CC1 (stereo not drawn),-5.2,1.2,i,i,-70.4,2.1,.,.,.,.
O=C(Nc1cccc(S(=O)(=O)N2CCCCC2)c1)Nc1ccc(Cl)cc1Cl,-0.5,2.6,i,100*,0.4,1.9,i,i,-0.891,-17.5
Cc1ccc(NC(=O)C(C)c2ccc(-c3ccccc3)c(F)c2)c(C)c1 (stereo not drawn),9.2,-2.6,i,25*,-3.3,0.9,i,i,-1.23,-14.5
CCOC(=O)c1c(-c2ccccc2)csc1NC(=O)CSc1nc(N)cc(N)n1,-31.9,-0.2,i,25*,-6.4,1.5,30.5%*,i,-0.846,-5.0
CC(c1nc2ccccc2c(=O)[nH]1)N1CCCN(S(=O)(=O)c2ccc(F)cc2)CC1 (stereo not drawn),0.7,-0.1,i,.,.,2.4,.,.,.,.
CC(C)(C)NC(=O)COC(=O)c1snc(C(=O)NC2CCCCC2)c1N,7.1,0.0,i,100*,-27.8,2.1,i,i,-0.988,-20.5
O=c1c(Cc2ccc(Cl)cc2Cl)c(O)ccn1Cc1ccncc1,0.5,2.0,i,i,1.9,-0.6,.,.,.,.
Cc1ccc(S(=O)(=O)N2CCN(c3ncnc4sccc34)CC2)cc1,-56.9,2.1,i,25*,-24.4,3.3,17.0%*,i,-1.23,-13.0
COC(=O)c1ccc(CNC(=O)COC(=O)c2cccs2)cc1,-1.6,.,i,.,.,.,.,.,.,.
O=C(CN1C(=O)C2CC=CCC2C1=O)Nc1nc(-c2ccc(F)c(F)c2)cs1 (stereo not drawn),2.7,.,i,.,.,.,.,.,.,.
CCOC(=O)C1=C(c2cccc(Oc3ccccc3)c2)NC(=S)NC1C (stereo not drawn),-4.7,1.1,i,100*,-19.1,4.3,i,i,-1.18,-6.5
COc1ccc(N=Cc2c(O)ccc3ccccc23)cc1,7.2,2.2,i,i,0.6,2.1,i,i,-0.51,4.0
SMILES,PREPL inh,PP1 inh,TMEM16A act,TMEM16A inh,DNA FID counter,PP5 primary,TMEM16A reconf,HEK293 Ca mobil,YFP-HEK293 quench,ClC-1 rat inh
Cc1cccc(N2CCN(C(=O)c3ccc(N4CCCC4=O)cc3)CC2C)c1 (stereo not drawn),20.0,-5.2,i,i,-34.8,-4.2,.,.,.,.
Cc1ccc(S(=O)(=O)c2c(C)nn(C(C)(C)C)c2OC(=O)C(C)(C)C)cc1,17.1,-0.5,i,100*,-32.8,5.5,i,i,-0.988,-17.5
O=C(CCc1ccc(O)cc1)c1c(O)cc(O)cc1O,4.9,-7.6,i,25*,.,2.5,18.0%*,i,-1.01,-17.0
CCCCSc1nnc(-c2ccccc2)c2ccccc12,4.1,-3.7,i,100*,-5.7,0.4,i,i,-1.09,-7.5
CSc1ccccc1OCc1cc(C(=O)N2CCNC(=O)C2)no1,-0.3,0.1,i,i,-17.6,0.8,.,.,.,.
CC(C)(C)C1CCC(OCC(O)CN2CCN(c3ccccc3)CC2)CC1 (stereo not drawn),-11.3,-2.6,i,i,21.2,1.9,.,.,.,.
Cc1ccc(C(=O)OCC(=O)Nc2cc(C(C)(C)C)nn2-c2ccccc2)c(O)c1,10.4,5.3,i,i,.,4.7,.,.,.,.
COc1cc(C(=O)N2CCN(c3ncnc4sc(C)c(C)c34)CC2)cc(OC)c1OC,8.9,-4.6,i,25*,-38.4,-2.3,i,i,-1.01,-15.0
O=S(=O)(c1ccc(F)c(F)c1F)N1CCN(c2ncnc3sccc23)CC1,1.7,.,i,.,.,.,.,.,.,.
O=C(Cn1ncn2c(cc3ccccc32)c1=O)NCCc1cccs1,0.3,-4.9,i,i,-1.4,1.7,.,.,.,.
C[C@@H](C(=O)Nc1nc(-c2ccccn2)cs1)N1C(=O)C2CCCCC2C1=O (stereo partly drawn),-3.3,8.3,i,i,-10.4,0.9,.,.,.,.
